In the library only some 1.3% were active in any assay of this set; here they are far more common.
12-LOX inh – inhibitors of human 12S-lipoxygenase ALOX12; P18054; purified 12hLO, xylenol orange hydroperoxide absorbance; 1.1% of 580,000 active; Potency, µM (highest dose often 108 µM), for inactives: at the top dose activity change, negative = inhibition, hits mostly inhibitors; AID 1671190; note: potency is the fitted concentration of half-maximal effect; % is set by controls: 0 for no effect and ±100 for the full control effect
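Hydroperoxide product was detected by ferrous iron/xylenol orange as the 573 to 405 nm absorbance ratio. Arachidonic acid at 40 uM (final) was turned over for 30 min at room temperature by 150 nM human 12hLO, pH 7.0 Hepes buffer, after 15 min compound preincubation.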
TRPML1 inh – human mucolipin-1 channel inhibition | Q9GZU1 | TRPML1-inducible cells, Ca2+ dye fluorescence, FDSS; active compounds read low; inhibition of EC80 agonist-evoked calcium signal | activity change, negative = inhibition, % (no concentration beside the values) | 0.02% of 390,000 active; in the data active = activity change below about -50%; inconclusive = between about -30% and that limit;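 note: stimulus is agonist 54-4 at its EC80 concentration; % is set by controls: 0 for no effect and ±100 for the full control effect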
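Calcium fluorescence in TRPML1-DL cells induced overnight with Tet: a 110 s read after compound pin addition, then a 110 s antagonist read after challenge with 54-4 at 4 uM final (EC80).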
Glioma ERSR ind – ER stress response induction in glioma. Potency, µM, inactives show at the highest dose activation, actives largely listed as activators. 0.02% of 420,000 active. U87-MG GRP78 promoter luciferase reporter, 16 h; note: potency is the fitted concentration of half-maximal effect; series mostly up to about 76 µM; % of control where 0% means no effect; nearly all actives have a fitted effect of over 35% in size
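Stably transfected U87-MG glioma cells carrying a GRP78-based luciferase sensor; 16 h compound incubation. Luminescence end-point read 10 min after Bright-Glo addition at room temperature.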
Vif-APOBEC3F blk – Vif-A3F binding inhibition | 0.2% of 390,000 active | HeLa A3F-eYFP + Vif (tagged APOBEC3F with the HIV-1 protein that degrades it), YFP fluorescence increase | Potency, µM (top dose mostly 46.1 µM), for inactives: top-dose activity, negative = active; note: potency is the fitted concentration of half-maximal effect; % of control where 0% means no effect; nearly all actives have a fitted effect of over 65% in size
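HeLa cells stably expressing Vif plus C-terminally eYFP-tagged A3F were seeded, incubated overnight at 37 deg C, dosed with compound, incubated overnight again at 37 deg C. Yellow fluorescence (Ex 488/Em 500-530) reported blocked Vif-mediated A3F-eYFP degradation.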
TRPML1 ag – agonists of human TRPML1 channel; TRPML1-expressing cells, Ca2+ dye fluorescence, FDSS; 0.12% of 410,000 active; AID 624414; Q9GZU1; activation, % (no concentration beside the values); in the data active = activation above about 50%; inconclusive = mostly about 30% to 49%; note: 0% is about no effect
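Tet-induced TRPML1-DL cells, 1,500 per well, cultured overnight, were loaded with a no-wash Ca2+ dye for 45–90 min. Calcium fluorescence was recorded on the FDSS for 110 s after compound addition, before the EC80 agonist (4 uM 54-4) was added.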
Vif-A3G inh – inhibitors of Vif-APOBEC3G interaction. HeLa A3G-eYFP + Vif (tagged APOBEC3G with the HIV-1 protein that degrades it), YFP fluorescence, overnight. 0.076% of 410,000 active. Potency, µM (highest dose often 46.1 µM), without a hit: top-dose activity, negative = active, hits mostly inhibitors; note: potency is the fitted concentration of half-maximal effect; % is set by controls: 0 for no effect and ±100 for the full control effect; nearly all actives have a fitted effect of over 60% in size
Target sequence (Q9HC16 whole entry, looked up): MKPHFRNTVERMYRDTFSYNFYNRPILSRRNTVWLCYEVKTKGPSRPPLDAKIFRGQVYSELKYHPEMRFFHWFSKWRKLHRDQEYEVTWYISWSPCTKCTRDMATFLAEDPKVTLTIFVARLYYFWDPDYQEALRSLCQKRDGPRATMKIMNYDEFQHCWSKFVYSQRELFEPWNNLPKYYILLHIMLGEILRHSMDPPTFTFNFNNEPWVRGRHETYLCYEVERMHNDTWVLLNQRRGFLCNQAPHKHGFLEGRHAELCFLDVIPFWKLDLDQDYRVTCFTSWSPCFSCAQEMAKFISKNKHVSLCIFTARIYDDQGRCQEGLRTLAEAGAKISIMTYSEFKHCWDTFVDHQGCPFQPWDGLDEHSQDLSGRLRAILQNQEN
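Read-out is eYFP fluorescence (Ex 488/Em 500-530) from Vif-expressing HeLa A3G-eYFP cells; more signal means A3G escaped Vif-mediated degradation. Cells plated overnight, compound pinned in, incubated overnight at 37 deg C.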
The depositor's hits bear a star; ? = inconclusive; nt = no result shown; ! = a repeat was not active; [ ] = dose if it differs, or a comment. Unless noted, calls come from the whole dose curve; as a rule, active = well fitted curve in the direction sought with a large enough effect; inconclusive = small, poorly fitted or top-dose-only effect, or another doubt; inactive = no such curve, though single readings can be large; an effect the other way counts as inactive or inconclusive.

SMILES	12-LOX inh	TRPML1 inh	Glioma ERSR ind	Vif-APOBEC3F blk	TRPML1 ag	Vif-A3G inh
CNC(=O)C1(N2CCC[C@H]2C(=O)N2CCC[C@@H]2COC)CCCCC1	22µM*	nt	nt	nt	nt	nt
N#CC1=C(S)N(c2ccccc2)C2(CCCCC2)NC1=O	-33%	-4	-1%	2%	1	0%
O=C(Cn1sc2ccccc2c1=O)NC12CC3CC(CC(C3)C1)C2	nt	-1	-6%	1%	1	-1%
O=[N+]([O-])c1cc(S(=O)(=O)Nc2ccccc2)ccc1Nc1ccccc1	-11%	-4	-4%	-14%	3	-10%
O=C(Nc1ccc(Cc2ccncc2)cc1)c1ccc(Br)cc1	-33%	nt	nt	nt	nt	nt
CCc1ccc(-c2nc(SCC(=O)N3CCCC3c3ccc4c(c3)OCCCO4)n[nH]2)cc1 (stereo not drawn)	2%	nt	nt	nt	nt	nt
CC(=O)c1ccc(OCCOc2ccccc2Cl)cc1	-27%	nt	nt	nt	nt	nt
COc1cc(-c2cc(C(=O)Nc3c(Cl)cc(Cl)cc3Cl)c3ccccc3n2)cc(OC)c1OC	-16%	64	-2%	-1%	1	-6%
COc1ccc(/C=N/NC(N)=S)cc1	25µM*	-8	-2%	1%	0	2%
COc1cc(C2=NOC(C(=O)N(C)c3ccccc3)C2)cc(OC)c1OC (stereo not drawn)	2%	nt	nt	nt	nt	nt
C#CCOCCOCCOCCNc1nc(N2CCN(C(=O)Cn3cc(CCCN=C(N)N)nn3)CC2)nc(N2CCN(C(=O)[C@H](CCCCN)n3cc(CC(C)O)nn3)CC2)n1 (stereo partly drawn)	?	15	-4%	4%	0	-7%
Cc1cc(Cl)ccc1NC(=S)NCCc1ccc(Cl)cc1	22µM*	-20	-4%	-1%	1	4%
Cc1ccc(C2=NC3(CCN(C(=O)COc4cccc(C)c4)CC3)ON2)cc1	89µM*	nt	nt	nt	nt	nt
COc1ccc2nc(/C(C#N)=C\c3ccco3)[nH]c2c1	40µM*	nt	nt	nt	nt	nt
Cc1nc([C@@H]2CN(S(=O)(=O)C(C)C)C[C@H]2C(N)=O)n[nH]1	50µM*	nt	nt	nt	nt	nt
CN(C)Cc1ccccc1-c1cc(N(C)C)ncn1	40µM*	nt	-2%	nt	nt	nt
CN(C(=O)/C(C#N)=C\c1ccc(OC(F)F)cc1)C1CCCCC1	-52%	nt	nt	nt	nt	nt
COC(=O)[C@@H]1Cc2nc[nH]c2CN1Cc1ccc([N+](=O)[O-])cc1	10µM*	nt	nt	nt	nt	nt
CC(C)CCN1CC(CN[S+](=O)([O-])c2ccccc2)C2(C1)CN(c1ccccc1)C2 (stereo not drawn)	-1%[176 µM]	nt	nt	nt	nt	nt
O=C(c1cccc(O)c1)N1CC(CNc2ccccc2)C2(C1)CN(c1ccccc1)C2 (stereo not drawn)	-7%[176 µM]	nt	nt	nt	nt	nt
Cc1c(-c2ccn[nH]2)cnn1C	1%	nt	nt	nt	nt	nt
COc1ccccc1CCC(=O)N1CCN(S(=O)(=O)c2cccc(F)c2)CC1	0%	-5	-1%	1%	-1	-4%
O=C(Oc1cc(-c2ccccc2)no1)c1ccc(Cl)cc1	32µM*	2	-4%	-8%	0	3%
COc1ccc2c(c1)c(CN1CCCCCCN(C)C(=O)[C@@H]3CCC[C@@H]31)cn2C	131%	nt	nt	nt	nt	nt
CC(=O)Nc1ccc(NC(=O)CCc2nc3c(C)nn(-c4ccccc4)c3n(C)c2=O)cc1	-12%	nt	nt	nt	nt	nt
SMILES	12-LOX inh	TRPML1 inh	Glioma ERSR ind	Vif-APOBEC3F blk	TRPML1 ag	Vif-A3G inh
COc1cc(NC(=S)N2CCC(C(O)(c3ccccc3)c3ccccc3)CC2)cc(OC)c1	40µM*	-6	-6%	-1%	1	2%
C(=Cc1cnnc2ccccc12)c1ccccc1	?	0	8%	0%	2	1%
COc1cc2nc(/C=C/c3ccc(N(C)C)cc3)sc2cc1SC	-29%	-12	2%	8.9µM*	120*	?
CCNc1ccc(S(=O)(=O)N(C)C)cc1[N+](=O)[O-]	45µM*	-19	-3%	-6%	0	-2%
O=C(Nc1ccccc1)c1ccc2c(c1)OCCN(c1ccccc1)C2	8%[176 µM]	nt	nt	nt	nt	nt
C[C@H](NC(=O)c1[nH]cnc1C(=O)Nc1ccc(Cl)cc1)c1ccccc1	45µM*	-4	-4%	1%	2	-5%
CN(CCCN(Cc1ccc(Cl)cc1)c1ccc(Br)cn1)C(=S)NCCCc1cnc[nH]1	nt	nt	-7%	nt	2	-10%
O=C(NCCn1cccc1-c1nc(-c2ccc3c(c2)OCO3)no1)c1ccc(Cl)cc1	13µM*	nt	nt	nt	nt	nt
Cc1cc(SCC#N)nc2ccccc12	-4%	-22	-1%	18%	0	2%
Cc1ccc2[nH]c(C)c(/C=C/c3cc[n+](C)cc3)c2c1	?	7	-3%	-372%	10	1.3µM*
Cc1cc(OCC(O)CN2CCN(c3cccc(Cl)c3)CC2)ccc1Cl (stereo not drawn)	40µM*	4	-1%	0%	-1	-15%
O=[N+]([O-])c1ccccc1-c1ccc(C(=S)N2CCCCC2)o1	0%	19	4%	8%	1	-3%
CCOC(=O)c1ccc(N2C(=O)Cc3cc(OC)c(OC)cc3C2c2ccc(OCC)cc2)cc1 (stereo not drawn)	8%	nt	nt	nt	nt	nt
Cc1[nH]c2ccccc2c1CC(=O)O	-22%	23	-4%	4%	3	-1%
O=C(NCC(c1cccs1)N1CCOCC1)c1cc2ccccc2oc1=O (stereo not drawn)	18µM*!	9	-5%	1%	0	?
COc1ccc(C(=O)NC(=S)Nc2ccc(S(=O)(=O)Nc3cc(OC)nc(OC)n3)cc2)cc1	7.1µM*	26	0%	0%	0	-5%
COc1ccccc1-c1nc(NCc2cccnc2)c2ccccc2n1	?	nt	-7%	nt	nt	nt
CC1=C(C(=O)OCc2ccccc2)C(c2ccc(C(C)(C)C)cc2)NC(=O)N1CCCCCC(=O)O (stereo not drawn)	25µM*	13	-1%	-1%	0	-3%
CN1CCN(c2cc(-c3ccoc3)ncn2)CC1	11µM*	nt	2%	nt	nt	nt
O=C(Oc1c(Cl)cc(Cl)c2cccnc12)c1cccs1	?	9	-4%	-1%	4	-9%
COCCNC(=S)N/N=C(\C)c1ccc(Cl)c(Cl)c1Cl	40µM*	-5	-3%	?	1	-2%
O=C1NCc2ccccc2CC12CCN(Cc1ccc(Br)cc1)C2 (stereo not drawn)	28µM*	nt	nt	nt	nt	nt
O=C(OCc1nnnn1-c1ccccc1)C1(c2ccc(Cl)cc2)CCC1	-4%	nt	nt	nt	nt	nt
C=C[C@@H]1c2cc(C)ccc2N(S(=O)(=O)c2ccc(C)cc2)[C@H](c2ccccc2)C1(C#N)C#N	-7%	?	-4%	-8%	21	1%
O=C(NCC1CCOc2ccccc2C1)c1cn(CCN2CCNCC2)nn1 (stereo not drawn)	-18%	nt	nt	nt	nt	nt
O=C(NC(=S)Nc1ccc2c(c1)OCCO2)c1cccc2ccccc12	16µM*	-7	3%	1%	3	10%
Cc1cccc(-c2nc3cc(NC(=O)/C=C/c4ccco4)ccc3o2)c1	11µM*	nt	nt	nt	nt	nt
CCN1CCN(c2nc3ccccc3nc2NS(=O)(=O)c2cc(Cl)ccc2Cl)CC1	25µM*	nt	nt	nt	nt	nt
CC(=O)NCCNc1ncncc1-c1ccc(N(C)C)cc1	45µM*	nt	-5%	nt	nt	nt
